Measured values: PubChem BioAssay (NCI)
“And” between values parts separate entries of the source, which are not always exact repeats. Equal entries are not always repeated. The panel holds about 79,000 compounds, 15% with a hit somewhere; the sample as a whole holds those more often. Some compounds were tested as several samples or in several runs, with calls that do not always agree. The source made the active and inactive calls. Rule as the data show it: active = growth inhibition above about 70%; inactive = the rest.

Tests used:
[1] = NCI Yeast Anticancer Drug Screen. Data for the CLN2oe strain (AID 163);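 also: 0% = growth of vehicle-only control cultures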; settings: S. cerevisiae CLN2oe strain, stronger effect = higher value
How it was run: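 Growth of a genetically modified yeast strain is measured after compound exposure and compared with cultures given vehicle alone.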

[2] = NCI Yeast Anticancer Drug Screen. Data for the cln2 rad14 strain (AID 165);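 also: 0% = growth equal to vehicle treated cultures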; settings: S. cerevisiae cln2 rad14 strain, stronger effect = higher value
How it was run: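 Compounds are applied to the cln2 rad14 yeast strain, and growth is then compared with that of vehicle-treated cultures to give inhibition.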

[3] = NCI Yeast Anticancer Drug Screen. Data for the bub3 strain (AID 167); settings: S. cerevisiae bub3 mutant strain, stronger effect = higher value
How it was run: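 Inhibition values come from growth of compound-treated mutant yeast normalised to vehicle-treated controls.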

[4] = NCI Yeast Anticancer Drug Screen. Data for the wt2 strain (AID 169);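 also: 0% = growth of vehicle-treated yeast cultures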; settings: S. cerevisiae wt2 strain growth inhibition, stronger effect = higher value
How it was run: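 This strain belongs to a panel of yeast strains with defined genetic alterations in DNA damage repair or cell cycle control. Compounds are applied, and growth inhibition is measured against vehicle-treated cultures.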

[5] = NCI Yeast Anticancer Drug Screen. Data for the sgs1 strain (AID 173);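 also: 0% = growth of vehicle-only control cultures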; settings: S. cerevisiae sgs1 mutant, stronger effect = higher value
How it was run: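 Growth of a yeast strain bearing a defined genetic alteration is measured after compound treatment. Inhibition is expressed relative to vehicle-only controls.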

[6] = NCI Yeast Anticancer Drug Screen. Data for the mlh1 rad18 strain (AID 175); settings: S. cerevisiae mlh1 rad18 strain growth inhibition, stronger effect = higher value
How it was run: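 Read-out is yeast growth inhibition, calculated against vehicle-only controls. The compound was applied to a strain engineered with DNA damage repair alterations.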

[7] = NCI Yeast Anticancer Drug Screen. Data for the rad18 strain (AID 177); settings: S. cerevisiae rad18 mutant growth inhibition, stronger effect = higher value
How it was run: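 Growth of the mutant yeast strain after compound exposure, normalised to vehicle-only cultures.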

[8] = NCI Yeast Anticancer Drug Screen. Data for the rad50 strain (AID 155);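 also: 0% = growth of vehicle-only cultures of the same strain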; settings: S. cerevisiae rad50 strain growth inhibition, stronger effect = higher value
How it was run: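 A DNA repair-deficient yeast mutant serves as the test organism; compound-induced growth inhibition is calculated against vehicle-treated cells.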

[9] = NCI Yeast Anticancer Drug Screen. Data for the mec2-1 strain (AID 157); settings: S. cerevisiae mec2-1 strain, stronger effect = higher value
How it was run: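 Strain: mec2-1 (DNA repair/cell cycle alteration). Compound exposure, then growth measured; inhibition expressed relative to vehicle.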

[10] = NCI Yeast Anticancer Drug Screen. Data for the sgs1 mgt1 strain (AID 161);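 also: 0% = growth of cultures given vehicle only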; settings: S. cerevisiae sgs1 mgt1 strain, stronger effect = higher value
How it was run: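 Read-out: growth inhibition vs vehicle controls. Cells: mutant yeast strain deficient in DNA damage repair.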

[11] = NCI Yeast Anticancer Drug Screen. Data for the rad50EPP+ strain (AID 151);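 also: 0% = growth of vehicle-treated control cultures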; settings: S. cerevisiae rad50 mutant strain, stronger effect = higher value
How it was run: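 Compounds were applied to the rad50EPP+ yeast strain, which bears a defined DNA repair alteration, and growth inhibition was determined relative to vehicle-treated cultures.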

[12] = NCI Yeast Anticancer Drug Screen. Data for the mgt1 strain (AID 153); settings: S. cerevisiae mgt1 mutant growth inhibition, stronger effect = higher value
How it was run: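 Strain: mgt1 yeast, one of a set carrying defined DNA damage repair or cell cycle control alterations. Compound-treated growth compared with vehicle.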

[13] = NCI Yeast Anticancer Drug Screen. Data for the rad14 strain (AID 159);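 also: 0% = growth of vehicle-treated control cultures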; settings: S. cerevisiae rad14 strain growth inhibition, stronger effect = higher value
How it was run: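 Vehicle-treated cultures served as the baseline for growth inhibition of a DNA repair-mutant yeast strain exposed to each compound.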

[14] = NCI Yeast Anticancer Drug Screen. Data for the mlh1 strain (AID 171);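 also: 0% = growth of vehicle-treated control cultures of the same strain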; settings: S. cerevisiae mlh1 strain growth inhibition, stronger effect = higher value
How it was run: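 Growth of the mutant yeast strain after compound exposure, expressed as inhibition relative to vehicle-only controls.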

[15] = at 5.0 µM (retest, dose inferred, filed as 0.5)
[16] = at 50.0 µM (retest, dose inferred, filed as 5.0)

Measured: growth inhibition

C/C(=N\N=C(N)N)C(CN1CCOCC1)C(c1ccccc1)c1c(O)c2ccccc2oc1=O (centres undefined)
active: [2]; at 50.0 µM 85.5% | [3]; at 50.0 µM 77.8% | [4]; at 100.0 µM 95% | [5]; at 100.0 µM 97% | [7]; at 100.0 µM 93%
inactive: [1]; at 3.7 µM 7% | [1]; at 11.0 µM 2% | [1]; at 33.0 µM 18% | [1]; at 100.0 µM 48% | [2]; [15] 7% | [2]; [16] 7% | [3]; at 1.2 µM 5% | [3]; at 3.7 µM 4% | [3]; [15] 31% | [3]; at 11.0 µM 18% | [3]; at 33.0 µM 47% | [3]; [16] 31% | [3]; at 100.0 µM 43% | [4]; at 1.2 µM -1% | [4]; at 3.7 µM 0% | [4]; at 11.0 µM 0% | [4]; at 33.0 µM 35% | [5]; at 1.2 µM -1% | [5]; at 3.7 µM -3% | [5]; at 11.0 µM 0% | [5]; at 33.0 µM 42% | [6]; [15] 57% | [6]; [16] 57% | [6]; at 50.0 µM 49.2% | [7]; at 1.2 µM -3% | [7]; at 3.7 µM -9% | [7]; at 11.0 µM -12% | [7]; at 33.0 µM 13%

N#Cc1ccc([Se]c2ccccc2)cc1
active: [8]; [15] 91% | [8]; [16] 96% | [8]; at 50.0 µM 73.9% | [9]; [15] 95% | [9]; [16] 96% | [10]; at 50.0 µM 72.3% | [2]; [16] 73% | [3]; [16] 84% | [3]; at 50.0 µM 77.9% | [6]; [15] 89% | [6]; [16] 97%
inactive: [9]; at 50.0 µM 54.1% | [10]; [15] -1% | [10]; [16] 67% | [2]; [15] 33% | [2]; at 50.0 µM 57% | [3]; [15] 40% | [4]; at 1.2 µM 10% | [4]; at 3.7 µM 13% | [4]; at 11.0 µM 6% | [4]; at 33.0 µM 28% | [4]; at 100.0 µM 63% | [6]; at 50.0 µM 56%

Oc1ccc(Cl)cc1Cc1ccccc1
inactive: [11]; at 1.2 µM -52% | [11]; at 3.7 µM -15% | [11]; at 11.0 µM 28% | [12]; at 1.2 µM 11% | [12]; at 3.7 µM -2% | [8]; at 1.2 µM -46% | [8]; at 3.7 µM -43% | [8]; [15] 58% | [8]; at 11.0 µM 54% | [9]; at 1.2 µM -40% | [9]; at 3.7 µM 5% | [9]; [15] 54% | [13]; at 1.2 µM -23% | [13]; at 3.7 µM -23% | [13]; at 11.0 µM 54% | [10]; [15] -5% | [10]; [16] 44% | [1]; at 1.2 µM -11% | [1]; at 3.7 µM -30% | [2]; [15] 41% | [3]; at 1.2 µM -52% | [3]; at 3.7 µM -18% | [3]; [15] 36% | [4]; at 1.2 µM -53% | [4]; at 3.7 µM -16% | [4]; at 11.0 µM 54% | [14]; at 1.2 µM 12% | [14]; at 3.7 µM -9% | [14]; at 11.0 µM 69% | [5]; at 1.2 µM -23% | [5]; at 3.7 µM -17% | [5]; at 11.0 µM 66% | [6]; [15] 29% | [7]; at 1.2 µM -71% | [7]; at 3.7 µM -30% | [7]; at 11.0 µM 54%
active: [11]; at 33.0 µM 95% | [11]; at 100.0 µM 97% | [12]; at 11.0 µM 85% | [12]; at 33.0 µM 98% | [12]; at 100.0 µM 99% | [8]; at 33.0 µM 98% | [8]; [16] 86% | [8]; at 50.0 µM 92% | [8]; at 100.0 µM 98% | [9]; at 11.0 µM 77% | [9]; at 33.0 µM 84% | [9]; [16] 83% | [9]; at 50.0 µM 93.7% | [9]; at 100.0 µM 99% | [13]; at 33.0 µM 99% | [13]; at 100.0 µM 99% | [10]; at 50.0 µM 94.4% | [1]; at 11.0 µM 71% | [1]; at 33.0 µM 99% | [1]; at 100.0 µM 99% | [2]; [16] 99% | [2]; at 50.0 µM 92.9% | [3]; at 11.0 µM 70% | [3]; at 33.0 µM 100% | [3]; [16] 99% | [3]; at 50.0 µM 92.5% | [3]; at 100.0 µM 100% | [4]; at 33.0 µM 98% | [4]; at 100.0 µM 98% | [14]; at 33.0 µM 99% | [14]; at 100.0 µM 99% | [5]; at 33.0 µM 98% | [5]; at 100.0 µM 99% | [6]; [16] 70% | [6]; at 50.0 µM 93% | [7]; at 33.0 µM 95% | [7]; at 100.0 µM 97%

Cc1cc(N=Nc2ccccc2C)ccc1N
52% (inactive) and 99% (active): [9]; [16]
active: [8]; at 50.0 µM 91.4% and 88.5% | [9]; at 50.0 µM 93% and 91.7% | [10]; [16] 99% and 96% | [10]; at 50.0 µM 93.5% and 89.3% | [2]; [16] 98% and 96% | [2]; at 50.0 µM 91.1% and 91.5% | [3]; [16] 97% and 99% | [3]; at 50.0 µM 91.5% and 90% | [4]; at 33.0 µM 96% | [4]; at 100.0 µM 99% | [6]; at 50.0 µM 90.8% and 91.9%
38% (inactive) and 97% (active): [6]; [16]
inactive: [8]; [15] 34% and 23% | [9]; [15] 46% and 23% | [10]; [15] -4% and 31% | [2]; [15] 41% and 20% | [3]; [15] 12% and 41% | [4]; at 1.2 µM 2% | [4]; at 3.7 µM -7% | [4]; at 11.0 µM 4% | [6]; [15] 32% and 35%
44% (inactive) and 96% (active): [8]; [16]

O=C1C=C(Cl)C(=O)C=C1Cl
inactive: [8]; [15] 17% | [9]; [15] 13% | [10]; [15] 10% | [2]; [15] 5%
active: [8]; [16] 99% | [8]; at 50.0 µM 99.2% | [9]; [16] 100% | [9]; at 50.0 µM 99.5% | [10]; [16] 99% | [10]; at 50.0 µM 99.5% | [2]; [16] 91% | [2]; at 50.0 µM 86.7%
